Experimental findings from PubChem BioAssay (NCI) are described below.

Compounds without any hit were thinned out: in the full panel of roughly 83,000, 20% have a hit.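 The test compound was applied at a single concentration to cells in 96-well plates for 48 hours, and percent growth was recorded.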 Values without a mark were called inactive. Activity calls are given as the source filed them. Rule for the calls: active = growth percent below 10; inactive = the rest.

Test systems include SR leukemia; OVCAR-8 ovarian; OVCAR-5 ovarian; OVCAR-4 ovarian; SK-OV-3 ovarian; IGROV1 ovarian; OVCAR-3 ovarian; HS 578T breast; NCI/ADR-RES ovarian.
Common to all, as to assay: NCI-60 one-dose screen, 48 h (100 = growth as untreated, 0 = no growth, -100 = all killed)
Holding throughout (conditions): 10 µM unless noted

Take `COc1ccc(C2CC(c3ccc4c(c3)OCO4)=NN2C=O)cc1` (stereo unspecified): the growth in the test with SR leukemia was 100%; with OVCAR-8 ovarian, 106%; in the test with OVCAR-5 ovarian it was 110%; in the test with OVCAR-4 ovarian it was 92.8%; in the test with SK-OV-3 ovarian, 108%; in the test with IGROV1 ovarian, 127%. Moreover, the figures for the growth in the test on OVCAR-3 ovarian, with HS 578T breast and in the test with NCI/ADR-RES ovarian were 128%, 115% and 103%, respectively.

Regarding `CNCCCn1c2c(c3ccc(F)cc3c1=O)C(=O)c1cc(OC)cnc1-2`, the growth with SR leukemia is -9.31% (active); with OVCAR-8 ovarian, -19.8% (active); in the test with OVCAR-5 ovarian, -8.53% (active); with OVCAR-4 ovarian, -5.91% (active); in the test on SK-OV-3 ovarian, -24.5% (active); in the test on IGROV1 ovarian, 11.4%. Further, the growth is -11.4% (active) with OVCAR-3 ovarian, 22.1% in the test with HS 578T breast and 3.1% (active) with NCI/ADR-RES ovarian.

With `O=[N+]([O-])c1ccc(N=Nc2c(Cl)cc(O)cc2Cl)cc1`, the growth was 3.27% (active) with SR leukemia; 6.5% (active) with OVCAR-8 ovarian; 25.3% with OVCAR-5 ovarian; 12.1% in the test with OVCAR-4 ovarian; 13.3% with SK-OV-3 ovarian; 6.67% (active) in the test on IGROV1 ovarian. Further, the values for the growth in the test with OVCAR-3 ovarian, with HS 578T breast and in the test on NCI/ADR-RES ovarian were -25.3% (active), -20% (active) and -19.7% (active), respectively.

Consider `Clc1ccc2c(c1)C(Br)c1cc(Cl)cc(Cl)c1-2` (stereo unspecified), for which the growth in the test with SR leukemia was -4.33% (active); in the test with OVCAR-8 ovarian, 101%; in the test with OVCAR-5 ovarian, 84.4%; in the test with OVCAR-4 ovarian, 88.5%; with SK-OV-3 ovarian, 80%; with IGROV1 ovarian, 57.1%. Moreover, the figures for the growth with OVCAR-3 ovarian, with HS 578T breast and in the test with NCI/ADR-RES ovarian were 91.7%, 65.1% and 96.1%, respectively.

Regarding `OC(c1ccccc1)C(NCc1ccccc1)c1ccccc1` (stereo unspecified), the growth in the test with SR leukemia was 103%; in the test on OVCAR-8 ovarian, 109%; in the test on OVCAR-5 ovarian, 88.6%; in the test on OVCAR-4 ovarian, 94.3%; in the test on SK-OV-3 ovarian, 101%; with IGROV1 ovarian it was 96.7%. Moreover, the growth in the test on OVCAR-3 ovarian was 111%; with HS 578T breast it was 107%; in the test on NCI/ADR-RES ovarian, 85.1%.

For the compound `COc1ccc(/C=C2/SC(=Nc3c(C)nn(-c4ccccc4)c3N)NC2=O)cc1`, the growth in the test on SR leukemia was 14.9%; in the test with OVCAR-8 ovarian, 70.2%; in the test with OVCAR-5 ovarian it was 76.2%; with OVCAR-4 ovarian it was 51.9%; in the test with SK-OV-3 ovarian, 54.2%; in the test on IGROV1 ovarian, 27.2%. For the same compound, the growth was -28.9% (active) with OVCAR-3 ovarian, 31.7% in the test with HS 578T breast and 42% with NCI/ADR-RES ovarian.

Take `Cc1ccccc1NC(=O)NC(CC(N)=O)c1ccc2c(c1)nc(-c1cccc(Oc3ccc(C(C)(C)C)cc3)c1)n2CCCN1CCCCC1C` (stereo unspecified): the growth is -33.9% (active) with SR leukemia; 3.11% (active) in the test with OVCAR-8 ovarian; 88.8% with OVCAR-5 ovarian; 66.5% in the test with OVCAR-4 ovarian; 103% in the test with SK-OV-3 ovarian; 46.4% with IGROV1 ovarian. The growth is 53.2% in the test with OVCAR-3 ovarian, 6.75% (active) with HS 578T breast and 94.3% with NCI/ADR-RES ovarian.

Regarding `CC[C@@H](c1ccc(O)c(O)c1)[C@@H](CC)c1ccc(O)c(O)c1`, the growth was 52.6% in the test on SR leukemia; 101% in the test on OVCAR-8 ovarian; 115% in the test on OVCAR-5 ovarian; 68.1% in the test on OVCAR-4 ovarian; 122% in the test with SK-OV-3 ovarian; 98.1% in the test with IGROV1 ovarian. For the same compound, the growth is 50.6% with OVCAR-3 ovarian and 99.9% in the test with NCI/ADR-RES ovarian.

Turning to `O=C(O)C1C(c2ccccc2)c2ccccc2C(O)C1CO` (stereo unspecified), the growth in the test with SR leukemia was 99.6%; in the test on OVCAR-8 ovarian, 103%; in the test with OVCAR-5 ovarian, 101%; with OVCAR-4 ovarian, 108%; in the test with SK-OV-3 ovarian, 94.9%; in the test with IGROV1 ovarian it was 118%. In addition, the growth with OVCAR-3 ovarian is 134%; with NCI/ADR-RES ovarian, 109%.

With `CN(C)c1ncnc2c1ncn2C1CCCCO1` (stereo unspecified), the growth with SR leukemia is 87.7%; in the test on OVCAR-8 ovarian, 107%; in the test with OVCAR-5 ovarian it was 104%; with OVCAR-4 ovarian it was 104%; with SK-OV-3 ovarian, 107%; in the test with IGROV1 ovarian it was 112%. Further, the growth in the test on OVCAR-3 ovarian was 113%; with NCI/ADR-RES ovarian, 108%.

Turning to `CC(=O)Nc1c(Cl)cc2c(c1Cl)Cc1ccccc1-2`, the growth was 101% with SR leukemia; 102% with OVCAR-8 ovarian; 85.4% in the test with OVCAR-5 ovarian; 100% in the test with OVCAR-4 ovarian; 113% in the test with SK-OV-3 ovarian; 93% in the test with IGROV1 ovarian. Also, the results for the growth in the test on OVCAR-3 ovarian, in the test with HS 578T breast and in the test on NCI/ADR-RES ovarian were 105%, 114% and 103%, respectively.

Turning to `O=C(Nc1ccccc1S)c1ccccc1`, the growth in the test with SR leukemia was 82.6%; in the test on OVCAR-8 ovarian it was 105%; with OVCAR-5 ovarian it was 123%; in the test with OVCAR-4 ovarian, 98.4%; with SK-OV-3 ovarian it was 115%; in the test with IGROV1 ovarian, 107%. Besides, the results for the growth with OVCAR-3 ovarian, in the test with HS 578T breast and in the test with NCI/ADR-RES ovarian were 112%, 103% and 98.1%, respectively.

For the compound `CC(C)CNc1nc(N=[N+]=[N-])nc(NCC(C)C)n1`, the growth is -7.86% [100 µM] (active) in the test on SR leukemia; 57.3% [100 µM] with OVCAR-8 ovarian; 75% [100 µM] in the test on OVCAR-5 ovarian; 52.7% [100 µM] in the test with OVCAR-4 ovarian; 83.7% [100 µM] with SK-OV-3 ovarian; 70.9% [100 µM] with IGROV1 ovarian. Moreover, the growth in the test on OVCAR-3 ovarian was 60.1% [100 µM]; in the test on HS 578T breast, 61.1% [100 µM]; in the test with NCI/ADR-RES ovarian it was 54.1% [100 µM].

Regarding `C(=C1c2ccccc2-c2ccccc21)c1ccccn1`, the growth with SR leukemia is 22.6%; with OVCAR-8 ovarian, 93.4%; in the test on OVCAR-5 ovarian it was 87.3%; with OVCAR-4 ovarian, 70.7%; in the test on SK-OV-3 ovarian, 95.5%; in the test on IGROV1 ovarian it was 74.1%. Also, the growth with OVCAR-3 ovarian was 53.1%; with HS 578T breast, 65.4%; in the test with NCI/ADR-RES ovarian it was 31.1%.

Take `COc1c(O)cc2c(c1CC=C(C)C)OC(=O)c1c(cc(O)c(CC=C(C)C)c1O)O2`: the growth in the test with SR leukemia was -21.4% (active); in the test on OVCAR-8 ovarian it was 42.4%; in the test with OVCAR-5 ovarian, 72%; in the test with OVCAR-4 ovarian, 43.8%; with SK-OV-3 ovarian, 86.7%; in the test on IGROV1 ovarian, 69.6%. In addition, the growth in the test with OVCAR-3 ovarian was 34.2%; with NCI/ADR-RES ovarian, -13.7% (active).
